A selection: hits, their analogues and other compounds. The true share with any hit is near 27%.
CYP2C19 act: human CYP2C19 activators, primary screen, biochemical, luminescence. recombinant CYP2C19, luciferin-H EGE luminescence; active compounds read high; 0 = fully inhibited enzyme, 1 = untreated enzyme. activation factor at 5 µM. 96,000 tested, under 10 active. AID 1025, 2008;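 active = activation factor of at least 2 at 5 µM in the primary screen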
Target sequence (P33261 whole entry, looked up): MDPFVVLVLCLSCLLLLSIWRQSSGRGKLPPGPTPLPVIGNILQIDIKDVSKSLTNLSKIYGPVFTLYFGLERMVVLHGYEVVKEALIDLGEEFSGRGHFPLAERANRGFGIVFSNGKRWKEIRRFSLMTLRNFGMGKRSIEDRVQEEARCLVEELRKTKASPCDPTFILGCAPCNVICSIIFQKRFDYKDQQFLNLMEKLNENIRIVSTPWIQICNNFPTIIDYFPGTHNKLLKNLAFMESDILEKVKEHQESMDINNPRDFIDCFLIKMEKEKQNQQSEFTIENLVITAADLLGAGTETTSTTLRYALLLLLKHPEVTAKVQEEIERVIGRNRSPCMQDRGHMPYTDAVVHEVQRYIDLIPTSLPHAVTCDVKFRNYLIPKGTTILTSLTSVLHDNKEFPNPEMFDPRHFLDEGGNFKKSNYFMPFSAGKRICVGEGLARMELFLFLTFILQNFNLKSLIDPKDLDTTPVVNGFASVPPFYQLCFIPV
CYP2C9 inh: blockers of cytochrome P450 2C9 activity – biochemical, luminescence, ADME assay, primary screen | P11712 | CYP2C9 Supersomes, luciferin-H conversion | inhibition, % at 5 µM | 20% of 96,000 active | AID 777, 2007;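 active = blocking of liver enzyme CYP2C9 beyond about 50% at 5 µM, limit read from the data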
sEH inhibitor: soluble epoxide hydrolase inhibitors, primary screen, biochemical, human sEH; AID 707, 2007; 0.34% of 91,000 active; recombinant human sEH enzymatic activity assay; inhibition, % at 2 µM; Bifunctional epoxide hydrolase 2 (Homo sapiens), P34913; in the data active = inhibition above about 80%
CYP2C9 act: human CYP2C9 activators, primary screen, biochemical, luminescence; Cytochrome P450 2C9 (Homo sapiens), P11712; recombinant CYP2C9, luciferin-H conversion; active compounds read high; factor 1 = untreated enzyme, 0 = blocked; activation factor at 5 µM; 1.4% of 96,000 active;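 active = activation factor of 2 or more for CYP2C9 at a 5 µM dose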
CYP2C19 inh: blockers of cytochrome P450 2C19 activity – biochemical, luminescence, ADME assay, primary screen; P33261; CYP2C19 Supersomes, luciferin-H EGE luminescence, 30 min; inhibition, % at 5 µM; 21% of 96,000 active; AID 778, 2007;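 active = CYP2C19 inhibition above a set limit at 5 µM in the primary screen, cut at about 50% in these data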
sEH act: soluble epoxide hydrolase activators, primary screen, biochemical, human sEH; Bifunctional epoxide hydrolase 2 (Homo sapiens), P34913; 0.04% of 91,000 active; purified human sEH enzymatic activity, activator screen; activation, % at 2 µM; in the data active = activation above about 37%
Of the large screens only hits and unclear results are named; the others gave an inactive call.

O=S(=O)(c1ccccc1)n1nc(-c2ccccc2)nc1NCc1ccco1	none
CCCNS(=O)(=O)c1ccc(CCC(=O)NCc2ccc3c(c2)OCO3)cc1	CYP2C9 inh 74, CYP2C19 inh 80
O=C(Cn1cc(C(=O)c2cccs2)c2ccccc21)NCC1CCCO1 (stereo not drawn)	CYP2C19 inh 67.2
O=C(Oc1ccc(-c2nnco2)cc1)N(c1ccccc1)c1ccccc1	CYP2C19 inh 69.2
Cn1cc(-c2nnnn2-c2cccc(C(F)(F)F)c2)c(C(F)(F)F)n1	CYP2C19 inh 98
CC(C(=O)NCc1ccccn1)N1C(=O)c2ccccc2C1=O (stereo not drawn)	none (no result: sEH inhibitor, sEH act)
CCOC(=O)c1c(C)[nH]c(C(=O)CN2CCOCC2)c1C	none (no result: sEH inhibitor, sEH act)
COc1ccc(C(=O)CSc2nnc(Cc3ccccc3)o2)cc1	none (no result: sEH inhibitor, sEH act)
COc1ccc(OC)c(NC(=O)c2cc(-c3ccc(C)cc3O)n[nH]2)c1	CYP2C9 act 2.9
C/C=C/c1ccc(OCCCn2cncn2)c(OC)c1	CYP2C9 inh 50, CYP2C19 inh 89
C=C(C)c1cccc(C(C)(C)NC(=O)N2CCCC2)c1	none (no result: CYP2C19 act, CYP2C9 inh, CYP2C9 act, CYP2C19 inh)
CC(C)CC(=O)Nc1ccc(C(=O)NNC(=O)C(c2ccccc2)c2ccccc2)cc1	none
O=C(CN1C(=O)c2ccccc2S1(=O)=O)N1CCN(Cc2ccc3c(c2)OCO3)CC1	none (no result: sEH inhibitor, sEH act)
COc1ccccc1N(CC(=O)N1CCCCCC1)S(C)(=O)=O	none
Cc1ccccc1NC(=O)C1c2cccc[n+]2CC(=O)N1c1c(C)cccc1C (stereo not drawn)	none
CCNc1nc2nonc2nc1NCC	CYP2C9 act 2.6
COCCNC(=O)C1CCCN(c2nn3c(=O)cc(C)nc3s2)C1 (stereo not drawn)	none (no result: sEH inhibitor, sEH act)
c1ccc(Cn2c(NCc3ccco3)nc3ccccc32)cc1	CYP2C9 inh 81, CYP2C19 inh 83
COc1ccc(OCC(=O)NC(=S)N2CCCc3ccccc32)cc1	CYP2C19 inh 64
Cc1cc(=O)n2nc(N3CCC(C(=O)NC4CCCc5ccccc54)CC3)sc2n1 (stereo not drawn)	none (no result: sEH inhibitor, sEH act)
CCn1cc(/C=N/NC(=O)c2ccc3c(c2)OCO3)c(C)n1	none
CCCOC(=O)c1ccc2c(c1)C(=O)N(c1ccccc1)C2=O	none
CCN1CCN(S(=O)(=O)c2ccc(OC)c(Br)c2)CC1	CYP2C9 act 2.6, CYP2C19 inh 72
C=CCn1c(SCC(=O)Nc2sc(C)c(C)c2C(=O)OCC)nnc1-c1sc(N)nc1C	CYP2C9 inh 62, CYP2C19 inh 60
O=C(Nc1nc2ccc(S(=O)(=O)N3CCCC3)cc2s1)c1cccs1	none
COc1ccc(C(=O)O)cc1NS(=O)(=O)c1cccc2nsnc12	none (no result: sEH inhibitor, sEH act)
COc1cccc(C(=O)N2CCN=C2SCc2cccnc2)c1OC	CYP2C19 inh 86.3
Cc1ccc(C)n1-c1sc2c(c1C#N)CCC(C)C2 (stereo not drawn)	none
C/C(=N\OC(=O)c1ccc(Cl)cc1)c1nccs1	none
CC(C)(C)C(=O)Nc1nnc(CSCc2ccccc2F)s1	CYP2C9 inh 56, CYP2C19 inh 59
CCCCOC(=O)C1=C(C)Nc2ncnn2C1c1ccc(OC)c(OC)c1 (stereo not drawn)	none (no result: sEH inhibitor, sEH act)
Cc1cccc(NC(=O)c2sc(Cl)nc2-c2ccccc2)c1	CYP2C9 inh 54, CYP2C19 inh 91
C/C(Cl)=C\Cn1c(NCCCn2ccnc2)nc2c1c(=O)n(C)c(=O)n2C	CYP2C9 inh 100, CYP2C19 inh 77
COc1ccc(C)cc1NC(=O)CSc1nnc(CC(=O)Nc2ccccc2C)n1C	CYP2C19 inh 66
COc1ccc(OC)c(C(c2nnnn2CCc2ccccc2)N2CCC(C(N)=O)CC2)c1 (stereo not drawn)	none
CCOC(=O)C(C(C)=O)C(c1ccc(OCCC(C)C)cc1)C(C(C)=O)C(=O)OCC (stereo not drawn)	none (no result: CYP2C19 act, CYP2C9 inh, CYP2C9 act, CYP2C19 inh)
COc1ccc(S(=O)(=O)Nc2ccc3c(c2)OCO3)cc1	CYP2C9 inh 56, CYP2C19 inh 93
c1ccc2c(c1)nc1n2C2(N3CCOCC3)CCCC2C1N1CCOCC1 (stereo not drawn)	CYP2C9 inh 99 (no result: sEH inhibitor, sEH act)
O=C(OCn1nnc2ccccc2c1=O)c1cccs1	none (no result: sEH inhibitor, sEH act)
CC(=O)Nc1ccccc1Sc1ccccc1	CYP2C19 inh 78.8
O=C(O)c1ccc2c(c1)C(=O)N(CCC1=CCCCC1)C2=O	none (no result: sEH inhibitor, sEH act)
COc1ccc(C(=O)NC(=S)Nc2ccc3c(c2)Cc2ccccc2-3)cc1	none
COc1ccc(CNC(=O)c2cccs2)cc1	CYP2C19 inh 94
Cc1ccc(SC(C)c2nc(-c3ccccc3)no2)cc1 (stereo not drawn)	CYP2C9 inh 85, CYP2C19 inh 90
CCOC(=O)C(NC(C)=O)(Nc1ccc(S(=O)(=O)Nc2ccncn2)cc1)C(F)(F)F (stereo not drawn)	none (no result: CYP2C19 act, CYP2C9 inh, CYP2C9 act, CYP2C19 inh)
CCOc1ccc(N2C(=O)NC(Cc3c[nH]c4ccccc34)C2=O)cc1 (stereo not drawn)	none
CCCCNC(=O)c1sc2nc(C)cc(COC)c2c1-n1cccc1	none
O=C(Nc1ccn(Cc2ccc(Cl)cc2)n1)c1ccc2c(c1)OCO2	CYP2C9 inh 92, CYP2C19 inh 91
Cc1nc2c(C(=O)N3CCN(c4ccccn4)CC3)cnn2c(C)c1Cc1cccc(Cl)c1	CYP2C9 inh 74, CYP2C19 inh 98
CC1CN(c2nc3c(c(=O)n(Cc4ccc(Cl)cc4)c(=O)n3C)n2C)CC(C)O1 (stereo not drawn)	none (no result: sEH inhibitor, sEH act)
COc1ccc(Cl)cc1NC(=O)CSc1nncn1-c1cccnc1	CYP2C19 inh 93.8
COc1ccccc1Nc1nc(N)nc(CN2CCC(Cc3ccccc3)CC2)n1	CYP2C9 inh 72, CYP2C19 inh 50
CCCSc1nc(NCc2ccco2)c2c3c(sc2n1)COC(C)(C)C3	CYP2C9 inh 56
O=C(NC(=S)N1CCCc2ccccc21)c1ccc([N+](=O)[O-])cc1	none
O=C1NN=C(c2ccc(Cl)cc2)CC1c1cccc(Cl)c1 (stereo not drawn)	CYP2C19 inh 67.6
CC1Cc2ccccc2N1S(=O)(=O)c1cccc2nsnc12 (stereo not drawn)	CYP2C9 inh 99.1, CYP2C19 inh 79.2
CC1(C)CC(=O)C(/C=N/n2cnc3ccccc3c2=O)=C(O)C1	none
Cn1nc(-c2ccc(N3CCCCC3)c(NC(=O)c3ccco3)c2)c2ccccc2c1=O	CYP2C9 inh 96, CYP2C19 inh 59
CCOC(=O)c1sc(N)c(C#N)c1CSc1nc2ccc(OCC)cc2[nH]1	CYP2C9 inh 97, CYP2C19 inh 93 (no result: sEH inhibitor, sEH act)

Source: PubChem (several laboratories)
